Data published in publication PMC11006913.

Tests used:
Assay in all cases: PBM; 200 nM protein, PBS
Details in all cases: dsDNA, one strand shown
HESX1 [1] = target: HESX1 (Homo sapiens, UniProt Q9UBX0 95-180, R165K)
HESX1 [2] = target: HESX1 (Homo sapiens, UniProt Q9UBX0 95-180)
HESX1 [3] = target: HESX1 (Homo sapiens, UniProt Q9UBX0 95-180, R109Q)
HESX1 [4] = target: HESX1 (Homo sapiens, UniProt Q9UBX0 95-180, P111T)
HESX1 [5] = target: HESX1 (Homo sapiens, UniProt Q9UBX0 95-180, F115L)
HESX1 (Homo sapiens, UniProt Q9UBX0 95-180, F115L), sequence (Q9UBX0 95-180 F115L): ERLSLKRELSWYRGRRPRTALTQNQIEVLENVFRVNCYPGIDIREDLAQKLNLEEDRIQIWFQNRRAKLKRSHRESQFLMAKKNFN

HESX1 (Homo sapiens, UniProt Q9UBX0 95-180, R165K), sequence (Q9UBX0 95-180 R165K): as the sequence (Q9UBX0 95-180 F115L) above, with L21F, R71K counted along it
HESX1 (Homo sapiens, UniProt Q9UBX0 95-180, P111T), sequence (Q9UBX0 95-180 P111T): as the sequence (Q9UBX0 95-180 F115L) above, with P17T, L21F counted along it
HESX1 (Homo sapiens, UniProt Q9UBX0 95-180), sequence (Q9UBX0 95-180): as the sequence (Q9UBX0 95-180 F115L) above, with L21F counted along it
HESX1 (Homo sapiens, UniProt Q9UBX0 95-180, R109Q), sequence (Q9UBX0 95-180 R109Q): as the sequence (Q9UBX0 95-180 F115L) above, with R15Q, L21F counted along it

Sequence	binding signal (HESX1 [1])	binding signal (HESX1 [2])	binding signal (HESX1 [3])	binding signal (HESX1 [4])	binding signal (HESX1 [5])
AAGGAGGC	6.49 upbm affinity estimate (log intensity, higher = more binding, comparable within an allelic series)	6.42 upbm affinity estimate (log intensity, higher = more binding, comparable within an allelic series)	6.53 upbm affinity estimate (log intensity, higher = more binding, comparable within an allelic series)	6.52 upbm affinity estimate (log intensity, higher = more binding, comparable within an allelic series)	6.51 upbm affinity estimate (log intensity, higher = more binding, comparable within an allelic series)
CAGGTCGG	6.41 upbm affinity estimate (log intensity, higher = more binding, comparable within an allelic series)	6.42 upbm affinity estimate (log intensity, higher = more binding, comparable within an allelic series)	6.6 upbm affinity estimate (log intensity, higher = more binding, comparable within an allelic series)	6.48 upbm affinity estimate (log intensity, higher = more binding, comparable within an allelic series)	6.57 upbm affinity estimate (log intensity, higher = more binding, comparable within an allelic series)
CGGACAGA	6.41 upbm affinity estimate (log intensity, higher = more binding, comparable within an allelic series)	6.53 upbm affinity estimate (log intensity, higher = more binding, comparable within an allelic series)	6.49 upbm affinity estimate (log intensity, higher = more binding, comparable within an allelic series)	6.59 upbm affinity estimate (log intensity, higher = more binding, comparable within an allelic series)	6.58 upbm affinity estimate (log intensity, higher = more binding, comparable within an allelic series)
CACTGGAG	6.53 upbm affinity estimate (log intensity, higher = more binding, comparable within an allelic series)	6.53 upbm affinity estimate (log intensity, higher = more binding, comparable within an allelic series)	6.58 upbm affinity estimate (log intensity, higher = more binding, comparable within an allelic series)	6.6 upbm affinity estimate (log intensity, higher = more binding, comparable within an allelic series)	6.61 upbm affinity estimate (log intensity, higher = more binding, comparable within an allelic series)
TGAGCGCA	6.52 upbm affinity estimate (log intensity, higher = more binding, comparable within an allelic series)	6.51 upbm affinity estimate (log intensity, higher = more binding, comparable within an allelic series)	6.51 upbm affinity estimate (log intensity, higher = more binding, comparable within an allelic series)	6.49 upbm affinity estimate (log intensity, higher = more binding, comparable within an allelic series)	6.46 upbm affinity estimate (log intensity, higher = more binding, comparable within an allelic series)
AGACGCTC	6.35 upbm affinity estimate (log intensity, higher = more binding, comparable within an allelic series)	6.34 upbm affinity estimate (log intensity, higher = more binding, comparable within an allelic series)	6.5 upbm affinity estimate (log intensity, higher = more binding, comparable within an allelic series)	6.36 upbm affinity estimate (log intensity, higher = more binding, comparable within an allelic series)	6.54 upbm affinity estimate (log intensity, higher = more binding, comparable within an allelic series)
TCCTGCCA	6.57 upbm affinity estimate (log intensity, higher = more binding, comparable within an allelic series)	6.47 upbm affinity estimate (log intensity, higher = more binding, comparable within an allelic series)	6.52 upbm affinity estimate (log intensity, higher = more binding, comparable within an allelic series)	6.56 upbm affinity estimate (log intensity, higher = more binding, comparable within an allelic series)	6.6 upbm affinity estimate (log intensity, higher = more binding, comparable within an allelic series)
GACGGCGA	6.46 upbm affinity estimate (log intensity, higher = more binding, comparable within an allelic series)	6.46 upbm affinity estimate (log intensity, higher = more binding, comparable within an allelic series)	6.44 upbm affinity estimate (log intensity, higher = more binding, comparable within an allelic series)	6.52 upbm affinity estimate (log intensity, higher = more binding, comparable within an allelic series)	6.44 upbm affinity estimate (log intensity, higher = more binding, comparable within an allelic series)
CCAGCCCA	6.4 upbm affinity estimate (log intensity, higher = more binding, comparable within an allelic series)	6.43 upbm affinity estimate (log intensity, higher = more binding, comparable within an allelic series)	6.47 upbm affinity estimate (log intensity, higher = more binding, comparable within an allelic series)	6.48 upbm affinity estimate (log intensity, higher = more binding, comparable within an allelic series)	6.55 upbm affinity estimate (log intensity, higher = more binding, comparable within an allelic series)
GCCTGGCC	6.59 upbm affinity estimate (log intensity, higher = more binding, comparable within an allelic series)	6.61 upbm affinity estimate (log intensity, higher = more binding, comparable within an allelic series)	6.46 upbm affinity estimate (log intensity, higher = more binding, comparable within an allelic series)	6.51 upbm affinity estimate (log intensity, higher = more binding, comparable within an allelic series)	6.6 upbm affinity estimate (log intensity, higher = more binding, comparable within an allelic series)
CACGGCTC	6.57 upbm affinity estimate (log intensity, higher = more binding, comparable within an allelic series)	6.56 upbm affinity estimate (log intensity, higher = more binding, comparable within an allelic series)	6.55 upbm affinity estimate (log intensity, higher = more binding, comparable within an allelic series)	6.58 upbm affinity estimate (log intensity, higher = more binding, comparable within an allelic series)	6.53 upbm affinity estimate (log intensity, higher = more binding, comparable within an allelic series)
GCCGAAAC	6.58 upbm affinity estimate (log intensity, higher = more binding, comparable within an allelic series)	6.54 upbm affinity estimate (log intensity, higher = more binding, comparable within an allelic series)	6.57 upbm affinity estimate (log intensity, higher = more binding, comparable within an allelic series)	6.61 upbm affinity estimate (log intensity, higher = more binding, comparable within an allelic series)	6.57 upbm affinity estimate (log intensity, higher = more binding, comparable within an allelic series)
GGCGCTAC	6.32 upbm affinity estimate (log intensity, higher = more binding, comparable within an allelic series)	6.38 upbm affinity estimate (log intensity, higher = more binding, comparable within an allelic series)	6.35 upbm affinity estimate (log intensity, higher = more binding, comparable within an allelic series)	6.43 upbm affinity estimate (log intensity, higher = more binding, comparable within an allelic series)	6.32 upbm affinity estimate (log intensity, higher = more binding, comparable within an allelic series)
CGGCACGC	6.6 upbm affinity estimate (log intensity, higher = more binding, comparable within an allelic series)	6.41 upbm affinity estimate (log intensity, higher = more binding, comparable within an allelic series)	6.57 upbm affinity estimate (log intensity, higher = more binding, comparable within an allelic series)	6.5 upbm affinity estimate (log intensity, higher = more binding, comparable within an allelic series)	6.53 upbm affinity estimate (log intensity, higher = more binding, comparable within an allelic series)
CGCTCCTC	6.29 upbm affinity estimate (log intensity, higher = more binding, comparable within an allelic series)	6.25 upbm affinity estimate (log intensity, higher = more binding, comparable within an allelic series)	6.53 upbm affinity estimate (log intensity, higher = more binding, comparable within an allelic series)	6.33 upbm affinity estimate (log intensity, higher = more binding, comparable within an allelic series)	6.5 upbm affinity estimate (log intensity, higher = more binding, comparable within an allelic series)
